# According to PubChem BioAssay:
# The source made the active and inactive calls. Unless noted, how the calls were made is not given here.
# Key:
# [1] = resazurin metabolic signal in HepG2 cells – cell-based, resazurin fluorescence, 24 h, PK04 Diversity Set, profiling panel (AID 1172); conditions: HepG2 viability, higher = more signal; further: test concentration not given here
# [2] = budding yeast growth changes without added modifier – OD600, strain BY4716, 24 h, basal condition, primary screen (AID 1173); conditions: S. cerevisiae BY4716 growth, OD600, 24 h; higher = more signal, called active from +8 up or from −8 down
# [3] = viability profiling in MM1S myeloma cells – cell-based, resazurin fluorescence, basal, 24 h, PK04 Diversity Set, profiling panel (AID 1174); conditions: higher = more signal, called active from +8 up or from −8 down;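 further: MM1S multiple myeloma cell line; test concentration not given here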
# [4] = target: Dihydroorotate dehydrogenase (quinone), mitochondrial (Plasmodium falciparum (isolate 3D7)) (UniProt Q08210); assay: inhibition of P. falciparum DHODH – biochemical, C-terminal His tag, absorbance 600 nm, primary screen (AID 1175); conditions: PfDHODH enzyme, DCIP absorbance 600 nm; higher = more signal, called active from +8 up or from −8 down;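 further: recombinant parasite enzyme with a five histidine tag at its C terminus; test concentration not given here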
# [5] = inhibition of PAO1 biofilm formation – strain PAO1, LB-PBS medium, absorbance 600 nm, primary screen (AID 1176); further: test concentration not given here; conditions: P. aeruginosa PAO1 growth/biofilm, A600, 12 h; higher = more signal
# [6] = growth modulation of vineyard yeast isolate – strain RM11-1a, OD600, basal, 24 h, primary screen (AID 1177);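 further: cultures grown under basal conditions with no added stressor; test concentration not given here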; conditions: S. cerevisiae RM11-1a growth, OD600, 24 h; higher = more signal, called active from +8 up or from −8 down
# [7] = growth of efflux-deficient E. coli DRC39 – strain DRC39, OD650, 24 h, E. coli filamentation inducers, primary screen (AID 1178);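 further: growth measured as culture turbidity by optical density at 650 nm; test concentration not given here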; conditions: E. coli DRC39 acrAB, higher = more signal, called active from +8 up or from −8 down
# [8] = growth of efflux-deficient E. coli DRC39 – strain DRC39, OD650, 48 h, E. coli filamentation inducers, primary screen (AID 1179);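 further: screen aims at cell division blockers that make cells filament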; conditions: E. coli DRC39 delta-acrAB growth, higher = more signal, called active from +8 up or from −8 down
# [9] = viability profiling in RPMI8226 myeloma cells – cell-based, resazurin fluorescence, basal, 24 h, PK04 Diversity Set, profiling panel (AID 1180); conditions: higher = more signal;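 further: RPMI8826 multiple myeloma cell line at 5000 cells per well; test concentration not given here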
# [10] = target: E3 ubiquitin-protein ligase XIAP (Homo sapiens) (UniProt P98170); assay: small molecules binding XIAP protein – biophysical, small-molecule microarray, fluorescence 635 nm, primary screen (AID 1181); conditions: higher = more signal;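 further: score merges 667 nm emission and signal to noise over triplicate slides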
# Sequence of E3 ubiquitin-protein ligase XIAP (Homo sapiens) (P98170 whole entry, looked up): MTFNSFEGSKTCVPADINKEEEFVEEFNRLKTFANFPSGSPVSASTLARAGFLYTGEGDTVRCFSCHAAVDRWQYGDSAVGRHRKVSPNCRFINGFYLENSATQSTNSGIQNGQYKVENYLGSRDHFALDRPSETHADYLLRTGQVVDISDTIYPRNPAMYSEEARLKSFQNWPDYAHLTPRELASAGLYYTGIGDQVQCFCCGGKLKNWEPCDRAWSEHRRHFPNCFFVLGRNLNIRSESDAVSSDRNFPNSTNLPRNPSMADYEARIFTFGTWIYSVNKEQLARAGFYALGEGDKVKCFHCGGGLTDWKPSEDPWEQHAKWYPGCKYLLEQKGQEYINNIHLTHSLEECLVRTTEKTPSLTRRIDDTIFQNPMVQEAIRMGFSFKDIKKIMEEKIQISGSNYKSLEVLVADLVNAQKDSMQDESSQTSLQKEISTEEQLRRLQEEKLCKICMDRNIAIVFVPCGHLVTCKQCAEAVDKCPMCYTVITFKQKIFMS
# Sequence of Dihydroorotate dehydrogenase (quinone), mitochondrial (Plasmodium falciparum (isolate 3D7)) (Q08210 whole entry, looked up): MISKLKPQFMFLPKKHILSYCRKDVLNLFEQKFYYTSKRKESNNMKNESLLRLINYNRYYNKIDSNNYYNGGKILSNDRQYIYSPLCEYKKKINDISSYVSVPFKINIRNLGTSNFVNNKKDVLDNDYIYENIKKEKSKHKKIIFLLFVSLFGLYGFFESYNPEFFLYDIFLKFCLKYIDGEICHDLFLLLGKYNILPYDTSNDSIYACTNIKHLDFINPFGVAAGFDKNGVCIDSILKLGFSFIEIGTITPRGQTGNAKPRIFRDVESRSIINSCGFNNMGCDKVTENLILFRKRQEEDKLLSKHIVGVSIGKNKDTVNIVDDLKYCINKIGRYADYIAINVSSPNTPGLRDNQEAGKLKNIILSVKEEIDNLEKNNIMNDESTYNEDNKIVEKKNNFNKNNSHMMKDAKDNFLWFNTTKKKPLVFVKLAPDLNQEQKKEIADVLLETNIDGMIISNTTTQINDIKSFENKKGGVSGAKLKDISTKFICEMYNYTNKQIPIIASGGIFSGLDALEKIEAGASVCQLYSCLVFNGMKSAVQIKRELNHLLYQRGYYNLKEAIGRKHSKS
structure (smiles),measurement,setting,value
O=C1O[C@H](c2ccccc2)[C@H](c2ccccc2)N2[C@H]1[C@@H](C(=O)NC[C@H](O)c1ccccc1)[C@]1(C(=O)Nc3ccc(C#CCCO)cc31)[C@H]2c1ccc(O)cc1,z-score,[1],-0.0297
same,z-score,[2],0.047 (inactive)
same,z-score,[3],-0.0226 (inactive)
same,composite z-score,[4],-1.4 (inactive)
same,z-score,[5],0.432 (inactive)
same,z-score,[6],0.117 (inactive)
same,z-score,[7],-0.568 (inactive)
same,z-score,[8],-0.982 (inactive)
same,z-score,[9],-0.186
same,composite z-score,[10],0.133
COCCOC(=O)N1C(=O)[C@@]2(c3cc(C#CCNC(N)=O)ccc31)[C@H](C(=O)N1CCN(c3ncccn3)CC1)[C@H]1C(=O)O[C@H](c3ccccc3)[C@H](c3ccccc3)N1[C@@H]2c1ccccc1OCCO,z-score,[1],0.841
same,z-score,[2],2.3 (inactive)
same,z-score,[3],0.0815 (inactive)
same,composite z-score,[4],0.373 (inactive)
same,z-score,[5],0.669 (inactive)
same,z-score,[6],3.47 (inactive)
same,z-score,[7],0.559 (inactive)
same,z-score,[8],-0.438 (inactive)
same,z-score,[9],0.147
same,composite z-score,[10],0.0611
COCCOC(=O)N1C(=O)[C@@]2(c3cc(C#CC4=CCCCC4)ccc31)[C@H](C(=O)NC[C@H](O)c1ccccc1)[C@H]1C(=O)O[C@H](c3ccccc3)[C@H](c3ccccc3)N1[C@@H]2c1ccc(O)cc1,z-score,[1],-0.789
same,z-score,[2],-0.571 (inactive)
same,z-score,[3],-0.925 (inactive)
same,composite z-score,[4],0.409 (inactive)
same,z-score,[5],1.01 (inactive)
same,z-score,[6],1.55 (inactive)
same,z-score,[7],-0.237 (inactive)
same,z-score,[8],0.174 (inactive)
same,z-score,[9],-1.73
same,composite z-score,[10],-0.02
CC(C)N1C(=O)[C@@]2(c3ccc([N+](=O)[O-])cc3)CC(=O)N(CC34CC5CC(CC(C5)C3)C4)[C@@H]2c2ccc(CO)cc21,z-score,[1],-0.0685
same,z-score,[2],0.601 (inactive)
same,z-score,[3],-1.02 (inactive)
same,composite z-score,[4],-4.98 (inactive)
same,z-score,[5],-0.0902 (inactive)
same,z-score,[6],0.156 (inactive)
same,z-score,[7],0.101 (inactive)
same,z-score,[8],0.0457 (inactive)
same,z-score,[9],-0.629
same,composite z-score,[10],-0.0224
NC(=O)NCC#Cc1ccc2c(c1)[C@]1(C(=O)N2)[C@H](C(=O)NC[C@H](O)c2ccccc2)[C@H]2C(=O)O[C@H](c3ccccc3)[C@H](c3ccccc3)N2[C@@H]1c1ccc(O)cc1,z-score,[1],-0.0042
same,z-score,[2],1.56 (inactive)
same,z-score,[3],-0.027 (inactive)
same,composite z-score,[4],0.389 (inactive)
same,z-score,[5],1.32 (inactive)
same,z-score,[6],2.12 (inactive)
same,z-score,[7],0.346 (inactive)
same,z-score,[8],0.0233 (inactive)
same,z-score,[9],-0.518
same,composite z-score,[10],0.15
C=CCC(OC(C)=O)[C@@H]1[C@@H](N(Cc2cc3ccccc3o2)C(=O)c2ccc(C)cc2)c2cc(OCCCO)ccc2N1C(=O)c1ccc2ccccc2c1 (stereo not given in full),z-score,[1],0.792
same,z-score,[2],-0.195 (inactive)
same,z-score,[3],0.951 (inactive)
same,composite z-score,[4],-0.375 (inactive)
same,z-score,[5],-0.583 (inactive)
same,z-score,[6],0.0749 (inactive)
same,z-score,[7],0.786 (inactive)
same,z-score,[8],1.02 (inactive)
same,z-score,[9],1.72
same,composite z-score,[10],0.0015
NCCCCCNC(=O)[C@H]1C[C@H]2C(=O)NCC(=O)N2[C@H]1c1cccc(OCCO)c1,z-score,[1],0.871
same,z-score,[2],-0.0725 (inactive)
same,z-score,[3],0.998 (inactive)
same,composite z-score,[4],-0.355 (inactive)
same,z-score,[5],-0.242 (inactive)
same,z-score,[6],0.0993 (inactive)
same,z-score,[7],1.07 (inactive)
same,z-score,[8],1.23 (inactive)
same,z-score,[9],0.616
same,composite z-score,[10],-0.119
O=C1O[C@H](c2ccccc2)[C@H](c2ccccc2)N2[C@H]1[C@@H](C(=O)N1CCN(c3ncccn3)CC1)[C@]1(C(=O)Nc3ccccc31)[C@H]2c1ccc(OCCO)cc1,z-score,[1],1.42
same,z-score,[2],1.4 (inactive)
same,z-score,[3],0.792 (inactive)
same,composite z-score,[4],1.12 (inactive)
same,z-score,[5],1.55 (inactive)
same,z-score,[6],1.81 (inactive)
same,z-score,[7],0.774 (inactive)
same,z-score,[8],0.0049 (inactive)
same,z-score,[9],0.368
same,composite z-score,[10],0.109
